Records with an inconclusive call do not appear. Active and inactive are the calls of the source. Unless noted, the call rests on the fitted dose curve; in most records, active means well fitted curve in the direction sought with a large enough effect; inconclusive means small, poorly fitted or top-dose-only effect, or another doubt; inactive means no such curve, though single readings can be large; an effect the other way counts as inactive or inconclusive.
Legend:
[1] = biological target: Lysosomal acid glucosylceramidase (Homo sapiens) (UniProt P04062); experiment: Glucocerebrosidase-p2 (AID 348; in the data active means potency below about 10 µM; further: potency means the concentration at half of the fitted maximal effect); details: purified GBA, blue fluorogenic substrate, 40 min
Lysosomal acid glucosylceramidase (Homo sapiens), sequence (P04062 whole entry, looked up): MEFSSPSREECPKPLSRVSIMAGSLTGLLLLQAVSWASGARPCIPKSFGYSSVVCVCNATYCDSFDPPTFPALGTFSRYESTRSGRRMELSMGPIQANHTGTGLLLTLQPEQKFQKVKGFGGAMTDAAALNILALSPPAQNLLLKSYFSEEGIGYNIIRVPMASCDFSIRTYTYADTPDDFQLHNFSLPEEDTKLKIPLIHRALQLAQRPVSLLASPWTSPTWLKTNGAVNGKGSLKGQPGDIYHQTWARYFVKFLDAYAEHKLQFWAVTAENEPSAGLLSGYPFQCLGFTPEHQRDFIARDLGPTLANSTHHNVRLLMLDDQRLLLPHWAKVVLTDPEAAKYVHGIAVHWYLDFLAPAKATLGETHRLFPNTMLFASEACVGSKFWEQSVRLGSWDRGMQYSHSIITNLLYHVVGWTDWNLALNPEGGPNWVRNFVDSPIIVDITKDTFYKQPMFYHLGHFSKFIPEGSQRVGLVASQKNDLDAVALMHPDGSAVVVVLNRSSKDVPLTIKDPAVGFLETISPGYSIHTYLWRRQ
Outline: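 Compounds titrated from 0.6 nM upwards against 0.2 nM enzyme in pH 5.9 citric acid/KH2PO4, taurocholate, tween-20; blue fluorogenic substrate 80 uM, 40 min room temperature, stopped and read Ex 365/Em 440 for AC50.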

[2] = AP1 Signaling Pathway (AID 357; active means well fitted curve in either direction with a large enough effect, not every such curve was filed as active;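 further: ME-180 reporter cells stimulated with EGF at its EC50 level; on the % scale 0 is the no-effect control and ±100 the full control effect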); details: ME-180 AP-1-bla reporter, EGF-induced, beta-lactamase ratio, 5 h; at 7.69 µM (top of the series) unless noted
Outline: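 A ratiometric CCF4 readout (405 nm excitation; 460 and 530 nm emission) quantified AP-1-driven beta-lactamase in ME-180 cells after 5 h with compound and EC50 EGF; AC50 values were derived for activators and inhibitors.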

[3] = NFAT Signaling Pathway (AID 444; active means well fitted curve in either direction with a large enough effect, not every such curve was filed as active;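 further: carbachol stimulus at about its EC50 of 1 µM final; on the % scale 0 is the no-effect control and ±100 the full control effect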); details: Jurkat NFAT-bla M1, carbachol, beta-lactamase ratio, 5 h; at 7.69 µM (top of the series) unless noted
Outline: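 Jurkat cells carrying an NFAT-driven β-lactamase reporter and co-transfected muscarinic M1 receptor were treated with compound plus carbachol (1 uM final, an EC50 level) for 5 h at 37 °C. CCF4 loading followed for 1 h at RT; 460/530 nm ratio gave %activity.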

[4] = Stat Signaling Pathway (AID 446; active means well fitted curve in either direction with a large enough effect, not every such curve was filed as active;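 further: ME-180 cervical cancer cells given 40 pM IL-6 alongside compound; SIE-controlled beta-lactamase reporter measured as 460/530 nm FRET emission ratio; on the % scale 0 is the no-effect control and ±100 the full control effect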)
Outline: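 ME-180 SIE-bla cells; overnight plating; cpd + IL-6 40 pM, 5 h, 37 C; LiveBLAzer 2.5 h RT; 460/530 nm emission ratio. Normalized to 300 pM IL-6 and 125 nM JAK inhibitor controls.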

[5] = biological target: Glucocorticoid receptor (Homo sapiens) (UniProt P04150); experiment: GR-EFC Redistribution (AID 451; calls by dose curve; further: potency means the concentration at half of the fitted maximal effect); details: CHO-K1 GR-EFC translocation, beta-gal luminescence, 2 h
Glucocorticoid receptor (Homo sapiens), sequence (P04150 whole entry, looked up, the tested form may be a part): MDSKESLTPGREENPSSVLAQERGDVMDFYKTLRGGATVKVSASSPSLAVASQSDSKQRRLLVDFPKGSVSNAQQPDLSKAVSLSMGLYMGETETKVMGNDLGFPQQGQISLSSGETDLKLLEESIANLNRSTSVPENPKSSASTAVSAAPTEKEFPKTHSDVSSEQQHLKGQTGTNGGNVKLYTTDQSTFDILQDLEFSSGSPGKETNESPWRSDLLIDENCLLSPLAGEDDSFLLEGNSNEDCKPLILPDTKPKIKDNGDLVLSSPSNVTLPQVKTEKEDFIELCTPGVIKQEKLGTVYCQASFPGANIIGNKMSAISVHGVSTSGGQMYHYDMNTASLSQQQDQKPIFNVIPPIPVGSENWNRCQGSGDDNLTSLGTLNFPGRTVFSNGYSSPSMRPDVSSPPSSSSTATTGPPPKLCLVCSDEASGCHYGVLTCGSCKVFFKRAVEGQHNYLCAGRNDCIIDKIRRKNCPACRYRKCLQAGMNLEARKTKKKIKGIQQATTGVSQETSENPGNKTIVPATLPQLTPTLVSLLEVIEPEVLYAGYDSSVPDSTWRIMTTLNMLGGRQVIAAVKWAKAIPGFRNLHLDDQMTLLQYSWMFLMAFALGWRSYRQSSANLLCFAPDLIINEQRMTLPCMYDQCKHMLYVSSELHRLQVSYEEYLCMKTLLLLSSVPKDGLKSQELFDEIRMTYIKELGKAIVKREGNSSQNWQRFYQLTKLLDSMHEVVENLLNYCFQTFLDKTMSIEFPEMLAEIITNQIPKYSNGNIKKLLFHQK
Outline: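 CHO-K1 cells stably expressing nuclear-localized β-gal enzyme acceptor and GR fused C-terminally to the enzyme donor fragment; ligand-driven nuclear translocation restores β-gal by complementation. Compounds titrated up to 46 uM final, 2 h at 37 °C; luminescence read.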

[6] = biological target: Mitogen-activated protein kinase 10 (Mus musculus) (UniProt Q61831); experiment: JNK3 AlphaScreen Assay (AID 530; active means well fitted curve in either direction with a large enough effect, not every such curve was filed as active;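 further: kinase came from lysate of stimulated human HepG2 cells; signal reports phosphorylation of biotinylated GST-cJun 1-79 at Ser73 with 10 µM ATP; on the % scale 0 is the no-effect control and ±100 the full control effect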)
Outline: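 Inhibitors reduce antibody binding to phosphorylated biotin-cJun, lowering AlphaScreen luminescence. Lysates from HepG2 cells pre-activated by IL-1beta plus TNF-alpha supplied JNK3; compounds were titrated.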

[7] = biological target: 3',5'-cyclic-AMP phosphodiesterase 4B (Homo sapiens) (UniProt Q07343); experiment: qHTS Assay for Inhibitors of PDE-IV (AID 607; active means well fitted activation curve with a large enough effect in the main read-out, with a control signal flat, not every such curve was filed as active; further: % of control where 0% means no effect)
3',5'-cyclic-AMP phosphodiesterase 4B (Homo sapiens), sequence (Q07343 whole entry, looked up): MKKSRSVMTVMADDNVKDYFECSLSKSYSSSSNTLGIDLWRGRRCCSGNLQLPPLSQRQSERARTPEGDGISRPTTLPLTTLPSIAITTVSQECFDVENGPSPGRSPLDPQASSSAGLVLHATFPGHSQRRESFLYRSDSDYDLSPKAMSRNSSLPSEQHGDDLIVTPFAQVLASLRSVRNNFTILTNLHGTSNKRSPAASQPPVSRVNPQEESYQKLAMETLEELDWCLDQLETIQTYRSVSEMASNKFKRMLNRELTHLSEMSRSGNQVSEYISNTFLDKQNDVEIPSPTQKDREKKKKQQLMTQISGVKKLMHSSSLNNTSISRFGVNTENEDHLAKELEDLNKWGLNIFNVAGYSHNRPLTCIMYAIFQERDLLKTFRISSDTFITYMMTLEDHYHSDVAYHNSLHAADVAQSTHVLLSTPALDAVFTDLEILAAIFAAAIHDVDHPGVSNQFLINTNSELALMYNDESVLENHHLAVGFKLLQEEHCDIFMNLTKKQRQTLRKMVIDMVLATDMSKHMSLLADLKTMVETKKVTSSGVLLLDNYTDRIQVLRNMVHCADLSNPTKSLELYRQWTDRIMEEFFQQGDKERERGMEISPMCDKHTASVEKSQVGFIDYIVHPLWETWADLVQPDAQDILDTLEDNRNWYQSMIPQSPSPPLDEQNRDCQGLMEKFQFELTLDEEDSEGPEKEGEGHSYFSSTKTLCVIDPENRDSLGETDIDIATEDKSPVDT
Outline: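 ACTOne HEK293 cells carry a modified cAMP-gated CNG channel and express endogenous PDE4; plated 1000 cells/well, compounds up to 22.9 uM final. Membrane-potential dye fluorescence (ex 535/em 590) was read; parental cells received 10 uM forskolin + 100 uM RO 20-1724.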

[8] = biological target: Ubiquitin carboxyl-terminal hydrolase 1 (Homo sapiens) (UniProt O94782); experiment: Inhibitors of USP1/UAF1: Pilot qHTS (AID 504865);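 further: rhodamine fluorescence freed from ubiquitin-rhodamine substrate followed over time; top concentration of the series differs between compounds; on the % scale 0 is the no-effect control and ±100 the full control effect; nearly all actives have a fitted effect of over 35% in size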
Ubiquitin carboxyl-terminal hydrolase 1 (Homo sapiens), sequence (O94782 whole entry, looked up): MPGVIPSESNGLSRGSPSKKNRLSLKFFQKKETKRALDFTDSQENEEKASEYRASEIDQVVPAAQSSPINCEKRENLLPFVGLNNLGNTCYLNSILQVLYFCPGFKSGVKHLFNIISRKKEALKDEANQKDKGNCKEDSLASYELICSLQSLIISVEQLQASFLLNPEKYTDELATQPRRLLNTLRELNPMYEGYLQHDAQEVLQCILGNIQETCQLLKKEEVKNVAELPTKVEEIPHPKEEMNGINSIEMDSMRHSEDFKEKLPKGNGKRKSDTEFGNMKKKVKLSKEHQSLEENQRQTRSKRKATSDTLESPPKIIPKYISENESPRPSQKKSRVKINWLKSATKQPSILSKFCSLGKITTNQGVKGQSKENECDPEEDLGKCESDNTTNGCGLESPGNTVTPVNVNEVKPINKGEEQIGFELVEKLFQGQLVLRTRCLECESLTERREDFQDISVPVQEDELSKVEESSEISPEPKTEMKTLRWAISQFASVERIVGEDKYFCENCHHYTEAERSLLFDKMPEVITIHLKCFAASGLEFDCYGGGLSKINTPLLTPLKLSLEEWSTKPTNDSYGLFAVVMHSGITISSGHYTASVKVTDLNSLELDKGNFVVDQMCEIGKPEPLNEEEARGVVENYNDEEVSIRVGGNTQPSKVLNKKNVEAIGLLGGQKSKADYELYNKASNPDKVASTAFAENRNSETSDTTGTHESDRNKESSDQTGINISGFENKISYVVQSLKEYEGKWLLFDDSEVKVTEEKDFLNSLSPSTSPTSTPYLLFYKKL
Outline: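 1nM USP1/UAF1 + cpd, 15 min RT; start w/ Ub-Rho 150nM final; kinetic FL 480/540 nm, 6 reads q60 s. Buffer 50mM HEPES pH 7.8, 0.5mM EDTA, 1mM TCEP, 0.01% Tween-20, 0.1 mg/ml BSA.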

[9] = biological target: Glucocorticoid receptor (Homo sapiens) (UniProt P04150); experiment: GR-GFP Redistribution (AID 450;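 active means compounds whose dose series gives a full or clear partial fitted curve of increased nuclear translocation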; further: potency means the concentration at half of the fitted maximal effect); details: U2OS GR-GFP nuclear translocation, laser cytometry, 2 h
[10] = Viability counterscreen for antagonist of constitutive androstane receptor (CAR) against the NCATS DSHEA and TCM libraries (AID 1794837);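 further: compound exposure lasted 24 h before viability reading; 0% is about no effect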
Outline: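 Cell viability, CellTiter-Fluor, Ex/Em 405/540 nm, 1 h at 37C. HepG2-CYP2B6-hCAR, 2,500 cells/well; cpds + CITCO 48 uM final (antagonist mode), 24 h, 37C/5% CO2.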

[11] = Viability counterscreen for agonist of constitutive androstane receptor (CAR) against the NCATS DSHEA and TCM libraries (AID 1794838); further: 0% is about no effect
Outline: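 Viability by CellTiter-Fluor fluorescence, 405/540 nm, after 1 h at 37C. HepG2-CYP2B6-hCAR cells were exposed 24 h to test substances in presence of 0.75 uM PK11195 (final).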

[12] = biological target: Nuclear receptor subfamily 1 group I member 3 (Homo sapiens) (UniProt Q14994); experiment: Primary qHTS for agonist of constitutive androstane receptor (CAR) against the NCATS DSHEA and TCM libraries (AID 1794839);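 further: HepG2 cells expressing human CAR with a CYP2B6 reporter plus PK11195 antagonist; 0% is about no effect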
Nuclear receptor subfamily 1 group I member 3 (Homo sapiens), sequence (Q14994 whole entry, looked up): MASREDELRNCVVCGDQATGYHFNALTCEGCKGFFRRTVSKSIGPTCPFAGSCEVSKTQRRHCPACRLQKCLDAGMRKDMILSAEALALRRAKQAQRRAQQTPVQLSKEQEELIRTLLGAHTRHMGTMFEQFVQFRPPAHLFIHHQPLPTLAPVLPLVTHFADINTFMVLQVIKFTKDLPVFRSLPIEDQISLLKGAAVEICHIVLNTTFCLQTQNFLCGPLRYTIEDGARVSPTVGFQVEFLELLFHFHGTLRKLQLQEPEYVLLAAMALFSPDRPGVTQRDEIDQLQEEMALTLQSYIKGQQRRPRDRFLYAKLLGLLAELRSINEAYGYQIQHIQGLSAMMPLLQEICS
Outline: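 Luminescence from ONE-Glo luciferase was the agonist read-out in HepG2-CYP2B6-hCAR cells exposed 24 h to test substances. Wells also held the CAR antagonist PK11195 at 0.75 µM final. Viability was by CellTiter-Fluor fluorescence.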

[13] = HepG2 viability counterscreen (readout 2: ATP content) against the NCATS DSHEA and TCM libraries (AID 1794840); further: 0% is about no effect
Outline: (§1)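 1,000 HepG2 cells/well, 4 h attach; compounds ~24 h, 37C/5% CO2. Readout 1: GF-AFC 25 uM final, 30 min, fluorescence 380/510 nm. Readout 2: CellTiter-Glo, 30 min RT, luminescence.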

[14] = HepG2 viability counterscreen (readout 1: protease activity) against the NCATS DSHEA and TCM libraries (AID 1794841);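 further: cells exposed to compounds for about 24 h before the protease read; 0% is about no effect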
Outline: as §1

[15] = biological target: Cytochrome P450 2D6 (Homo sapiens) (UniProt P10635); experiment: qHTS for inhibitors of CYP2D6 against the NCATS DSHEA and TCM libraries (AID 1919972); further: on the % scale 0 is the no-effect control and ±100 the full control effect
Cytochrome P450 2D6 (Homo sapiens), sequence (P10635 whole entry, looked up): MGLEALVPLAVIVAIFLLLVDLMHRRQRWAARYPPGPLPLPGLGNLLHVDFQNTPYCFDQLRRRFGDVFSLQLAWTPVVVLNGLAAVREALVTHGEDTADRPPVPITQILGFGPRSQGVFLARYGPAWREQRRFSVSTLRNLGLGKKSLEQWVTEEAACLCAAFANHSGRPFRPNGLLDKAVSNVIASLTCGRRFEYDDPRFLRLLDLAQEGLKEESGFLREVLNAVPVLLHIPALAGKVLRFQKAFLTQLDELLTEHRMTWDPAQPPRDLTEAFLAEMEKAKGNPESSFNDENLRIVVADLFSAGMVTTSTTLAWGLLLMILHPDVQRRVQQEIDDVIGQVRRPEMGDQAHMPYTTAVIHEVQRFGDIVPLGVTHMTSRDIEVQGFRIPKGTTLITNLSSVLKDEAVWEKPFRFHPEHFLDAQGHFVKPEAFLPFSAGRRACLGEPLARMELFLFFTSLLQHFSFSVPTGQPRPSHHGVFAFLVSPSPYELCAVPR
Outline: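 Luminescent P450-Glo read-out of CYP2D6 turnover of a luciferin substrate after NADPH-driven reaction of 30-45 min at room temperature. Compounds were first preincubated 15 min with enzyme at titrated concentrations; quinidine was the intraplate control.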

[16] = KB-3-1 P-gp reporter qHTS against the NCATS DSHEA and TCM libraries (AID 1919975); further: 0% is about no effect
Outline: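 CellTiter-Glo luminescence viability readout; KB-3-1 parental cells, 500/well, attached ~4 h, then compound for ~72 h, 37C, 5% CO2. Bortezomib intraplate control.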

[17] = qHTS Counterscreen for compound interference against the NCATS DSHEA and TCM libraries (AID 1919978); details: firefly luciferase detection reagent interference, luminescence;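 further: compounds preincubated with 1 µM D-luciferin or buffer before detection reagent; % of control where 0% means no effect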
Outline: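 Luminescence counterscreen for detection-kit interference: compounds at 19.5 nM–39.8 uM final, 15 min RT with 1 uM D-luciferin or buffer only; detection reagent added, 30 min RT, then read.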

[18] = Dual reporter qHTS for agonist of Pregnane X Receptor (hPXR) against the NCATS DSHEA and TCM libraries: Fluorescence readout (AID 1920058); further: 0% is about no effect
Outline: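 HepG2 hPXR-Luc, 2000 cells/well, 5 h attach; cpds ~24 h, 37 °C/5% CO2; CellTiter-Fluor 1 h; fluor. Ex/Em 405/540 nm = viability.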

[19] = biological target: Nuclear receptor subfamily 1 group I member 2 (Homo sapiens) (UniProt O75469); experiment: Dual reporter qHTS for agonist of Pregnane X Receptor (hPXR) against the NCATS DSHEA and TCM libraries: Luminescence readout (AID 1920059); further: 0% is about no effect
Nuclear receptor subfamily 1 group I member 2 (Homo sapiens), sequence (O75469 whole entry, looked up): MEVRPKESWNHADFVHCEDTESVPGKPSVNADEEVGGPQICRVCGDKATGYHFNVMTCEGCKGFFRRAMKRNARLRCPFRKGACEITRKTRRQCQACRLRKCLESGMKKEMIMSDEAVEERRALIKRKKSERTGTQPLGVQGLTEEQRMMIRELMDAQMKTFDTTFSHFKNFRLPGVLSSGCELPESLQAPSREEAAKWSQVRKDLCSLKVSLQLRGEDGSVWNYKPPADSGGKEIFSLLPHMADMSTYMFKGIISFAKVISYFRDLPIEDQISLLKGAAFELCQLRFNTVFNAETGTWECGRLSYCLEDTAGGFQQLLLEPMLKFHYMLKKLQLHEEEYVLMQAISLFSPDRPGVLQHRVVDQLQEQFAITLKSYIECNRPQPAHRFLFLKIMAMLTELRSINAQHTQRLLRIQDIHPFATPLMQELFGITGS
Outline: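 hPXR-LucHepG2 cells in phenol red-free DMEM with 5% charcoal-stripped FBS, 2000 cells/well, attached 5 h, then exposed 24 h at 37C to compounds; rifampicin as positive agonist control (2.8 nM–92 uM). Luciferase luminescence read.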

[20] = biological target: Nuclear receptor subfamily 1 group I member 2 (Homo sapiens) (UniProt O75469); experiment: Dual reporter qHTS for antagonist of Pregnane X Receptor (hPXR) against the NCATS DSHEA and TCM libraries: Luminescence Readout (AID 1920060);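 further: HepG2 cells carrying hPXR luciferase reporter stimulated with rifampicin at 2 µM; 0% is about no effect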
Outline: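 Antagonist mode: rifampicin 2 uM final co-added with compounds to hPXR-LucHepG2 cells for 24 h at 37C. Viability by CellTiter-Fluor, Ex/Em 405/540 nm, 1 h; reporter by ONE-Glo luminescence.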

COc1cccc(-c2nc(NCCN3CCOCC3)c3ccccc3n2)c1
inactive: Potency [1] > 11.4 µM | activity change, negative = inhibition [2] 6.11% | activity change, negative = inhibition [3] -2.08% | outcome [4] | Potency [5] > 46 µM | Potency [6] | Potency [7] | Potency [8]

COCCn1c(=O)c(CCc2ccccc2)nc2cnc(Oc3ccccc3)nc21
inactive: activity change, negative = inhibition [2] -27.4% | activity change, negative = inhibition [3] 7.7% | outcome [4] | Potency [9] > 9.22 µM | Potency [5] > 46 µM | Potency [7]

COc1ccccc1CNc1cc(-c2cccnc2)ncn1
inactive: activity change, negative = inhibition [2] -4.39% | activity change, negative = inhibition [3] -5.01% | outcome [4] | Potency [9] > 46 µM | Potency [6] | Potency [7]

COc1ccccc1CNc1ccnc(-c2cccc(NS(C)(=O)=O)c2)n1
inactive: activity change, negative = inhibition [2] -17.8% | activity change, negative = inhibition [3] 2.18% | outcome [4] | Potency [9] > 46 µM | Potency [5] > 46 µM | Potency [6] | Potency [7]

C=C1C[C@]23CC[C@H]4[C@@](C)(CCC[C@@]4(C)C(=O)O)[C@@H]2CC[C@@]1(O[C@@H]1O[C@H](CO)[C@@H](O)[C@H](O)[C@H]1O[C@@H]1O[C@H](CO)[C@@H](O)[C@H](O)[C@H]1O)C3
inactive: outcome [10] | outcome [11] | Potency [12] | outcome [13] | outcome [14] | Potency [15] | outcome [16] | max response [17] -1.97% | outcome [18] | Potency [19] | outcome [20]

CC(=O)O[C@H]1[C@H](O[C@H]2CC[C@]34C[C@]35CC[C@]3(C)[C@@H]([C@@]6(C)CC[C@@H](C(C)(C)O)O6)[C@@H](O)C[C@@]3(C)[C@@H]5C[C@H](O[C@@H]3O[C@H](CO)[C@@H](O)[C@H](O)[C@H]3O)[C@H]4C2(C)C)OC[C@@H](O)[C@@H]1O
inactive: outcome [10] | outcome [11] | Potency [12] | outcome [13] | outcome [14] | Potency [15] | outcome [16] | max response [17] -3.47% | outcome [18] | Potency [19] | outcome [20]

COCCNc1ncnc2ccc(-c3ccccc3OC)cc12
inactive: Potency [1] > 11.4 µM | activity change, negative = inhibition [2] -6.49% | activity change, negative = inhibition [3] 2.23% | outcome [4] | Potency [9] > 46 µM | Potency [6] | Potency [7]

CC(=O)OC1CC2CCC1(C)C2(C)C (stereo not drawn)
inactive: Potency [8] | outcome [10] | outcome [11] | Potency [12] | outcome [13] | outcome [14] | Potency [15] | outcome [16] | max response [17] 3.9% | outcome [18] | Potency [19] | outcome [20]

Cc1ncc(COP(=O)(O)O)c(C)c1O
inactive: Potency [1] > 11.4 µM | activity change, negative = inhibition [2] 9.96% | activity change, negative = inhibition [3] -4.14% | outcome [4] | Potency [9] > 46 µM | Potency [5] > 9.22 µM | activity change, negative = inhibition [6] 4.19% [at 11.4 µM] | Potency [7] | outcome [10] | outcome [11] | Potency [12] | outcome [13] | outcome [14] | Potency [15] | outcome [16] | max response [17] -1.84% | outcome [18] | Potency [19] | outcome [20]

Cc1cnc(CNc2ncnc3ccc(-c4ccccc4C)cc23)cn1
inactive: Potency [1] > 11.4 µM | activity change, negative = inhibition [2] -14.7% | activity change, negative = inhibition [3] -7.95% | outcome [4] | Potency [9] > 46 µM | Potency [5] > 46 µM | Potency [7] | Potency [8]

CN(CC(=O)O)C(=N)N
inactive: outcome [10] | outcome [11] | Potency [12] | outcome [13] | outcome [14] | Potency [15] | outcome [16] | max response [17] -1.47% | outcome [18] | Potency [19] | outcome [20]

CN(C)C(=O)c1ccc(-c2cc(NCc3ccccc3)ncn2)cc1
inactive: Potency [1] > 11.4 µM | activity change, negative = inhibition [2] -9.2% | activity change, negative = inhibition [3] 27.8% | outcome [4] | Potency [9] > 46 µM | Potency [5] > 46 µM | Potency [6] | Potency [7] | Potency [8]

CC(C)[C@H](C)CC[C@@H](C)[C@H]1CC[C@H]2[C@@H]3CC=C4C[C@@H](O)CC[C@]4(C)[C@H]3CC[C@]12C
inactive: outcome [10] | outcome [11] | Potency [12] | outcome [13] | outcome [14] | Potency [15] | outcome [16] | max response [17] 2.09% | outcome [18] | Potency [19] | outcome [20]

COc1ncc2nc(-c3ccccc3)c(=O)n(CCc3ccccc3)c2n1
inactive: activity change, negative = inhibition [2] -6.17% | activity change, negative = inhibition [3] -3.72% | outcome [4] | Potency [9] > 9.22 µM | Potency [6] | Potency [8]

CC(C)=CCC[C@](C)(O[C@@H]1O[C@H](CO)[C@@H](O)[C@H](O)[C@H]1O)[C@H]1CC[C@]2(C)[C@@H]1[C@H](O)C[C@@H]1[C@@]3(C)CC[C@H](O)C(C)(C)[C@@H]3[C@@H](O[C@@H]3O[C@H](CO)[C@@H](O)[C@H](O)[C@H]3O[C@@H]3O[C@@H](C)[C@H](O)[C@@H](O)[C@H]3O)C[C@]12C
inactive: outcome [10] | outcome [11] | Potency [12] | outcome [13] | outcome [14] | Potency [15] | outcome [16] | max response [17] 0.587% | outcome [18] | Potency [19] | outcome [20]
